Here are results for seven compounds from PubChem BioAssay (NCATS).

Each structure is given as a SMILES string. “And” between values parts separate entries of the source, which are not always exact repeats. Equal entries are not always repeated. Inconclusive results are not listed. The source made the active and inactive calls. Unless noted, calls follow the shape of the dose curve; as a rule, active = well fitted curve in the direction sought with a large enough effect; inconclusive = small, poorly fitted or top-dose-only effect, or another doubt; inactive = no such curve, though single readings can be large; an effect the other way counts as inactive or inconclusive.

Assay [1] is described as follows: Cell Viability - LYMP2-001 (AID 921).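 Also: series mostly up to about 92 µM; 0% = DMSO only and full inhibition = tetraoctylammonium bromide control wells; nearly all actives have a fitted effect of over 70% in size.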 Put shortly: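 Cellular ATP loss read by luciferase luminescence after 24 h compound exposure at 37 C in complete medium. LYMP2-001 lymphoblastoid cells, 2500/well; qHTS concentration-response data fitted with Hill equation for AC50.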
Assay [2] in a line: MultiTox-Fluor Cytotoxicity Assay - LYMP1-002 - Dead Cells (AID 960).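 Also: cells exposed to compound for 16 h at 37 °C; 0% = DMSO and 100% = tetraoctylammonium bromide; nearly all actives have a fitted effect of over 60% in size.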 The method in brief:
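Concentration-dependent increases in membrane-leaked protease activity are quantified in LYMP1-002 cells after 16 hr treatment; values are normalized against DMSO and tetraoctylammonium bromide (15 uM) controls and AC50 derived by Hill modeling.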

Assay [3] is described as follows: Cell Viability - LYMP2-005 (AID 967).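 Also: series mostly up to about 92 µM; plate controls were DMSO only for no effect and 92 µM tetraoctylammonium bromide control for full effect.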 Put shortly:
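LYMP2-005 human lymphoblastoid cells (2500/well) were treated with compounds for 24 h at 37 C. Intracellular ATP was then measured by CellTiter-Glo luminescence after 30 min at room temperature. AC50 values came from Hill-equation fits of qHTS concentration-response data.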

Assay [4] can be described thus: Cell Viability - LYMP2-011 (AID 969).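 Also: cells exposed to compound for 24 hours; 0% = DMSO only and full inhibition = 92 µM tetraoctylammonium bromide; nearly all actives have a fitted effect of over 60% in size.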 Put shortly:
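Cells seeded at 2500 per well rest 5 hr before compound addition, then incubate 24 hr at 37 C. CellTiter-Glo reagent is added for 30 min at room temperature before luminescence detection.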

The nature of assay [5]: Cell Viability - LYMP2-013 (AID 970).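 Also: series mostly up to about 92 µM; 0% = DMSO only and full inhibition = tetraoctylammonium bromide control; nearly all actives have a fitted effect of over 55% in size.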 Put shortly: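 In complete culture medium, human lymphoblastoid cells were dosed for 24 hr at 37 C, with tetraoctylammonium bromide (6.4pM to 92 uM) as positive control. Viability reflects luciferase-based ATP signal; AC50 derived from concentration-response curves.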
Assay [6] can be described thus: Cell Viability - LYMP2-017 (AID 972).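 Also: series mostly up to about 92 µM; cells exposed to compound for 24 hours at 37 °C; % is scaled to controls: 0 for no effect and ±100 for the full control effect; nearly all actives have a fitted effect of over 55% in size.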 Put shortly: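 In this qHTS format, lymphoblastoid cells in complete medium receive test compound for a day at 37 C before ATP content is quantified by luciferase luminescence. Reported AC50 figures come from standard Hill-equation curve fitting.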
A short description of assay [7]: Cell Viability - LYMP2-023 (AID 975).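 Also: cellular ATP measured by luciferase luminescence as viability proxy; series mostly up to about 92 µM; cells exposed to compound for 24 hours at 37 °C; plate controls were DMSO only for no effect and 92 µM tetraoctylammonium bromide control for full effect; nearly all actives have a fitted effect of over 55% in size.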 The method in brief: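 In this qHTS, ATP-based luciferase luminescence (CellTiter-Glo) is quantified in human lymphoblastoid cells after 24 hr compound treatment at 37 C; tetraoctylammonium bromide serves as positive control. Concentration-response curves are Hill-fitted to give AC50.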
Assay [8] is described as follows: Cell Viability - LYMP2-002 (AID 977).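 Also: series mostly up to about 92 µM; plate controls were DMSO only for no effect and 92 µM tetraoctylammonium bromide for full effect.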 The method in brief: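 In this qHTS viability screen, 2500 human lymphoblastoid cells per well receive compound for 24 hr at 37 C, and luciferase-based ATP luminescence gives the viability signal. Tetraoctylammonium bromide serves as positive control.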
Assay [9] is described as follows: Cell Viability - LYMP2-007 (AID 979).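 Also: cells exposed to compound for 24 h before reading; 0% = DMSO only and the negative end = 92 µM tetraoctylammonium bromide; nearly all actives have a fitted effect of over 60% in size.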 Put shortly:
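Measured via luciferase-based ATP quantitation: lymphoblastoid cells, 24 hr compound exposure at 37 C, AC50 from Hill fits.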

The nature of assay [10]: Cell Viability - LYMP2-014 (AID 983).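 Also: series mostly up to about 92 µM; plate controls were DMSO only for no effect and 92 µM tetraoctylammonium bromide for full effect; nearly all actives have a fitted effect of over 50% in size.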 The method in brief: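 Quantitative HTS in lymphoblastoid cells: 24 hr compound exposure, then CellTiter-Glo ATP luminescence. Positive control was tetraoctylammonium bromide, 6.4pM to 92 uM.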
Assay [11] can be described thus: Cell Viability - LYMP2-016 (AID 984).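 Also: cells exposed to compound for 24 hours at 37 °C; % is scaled to controls: 0 for no effect and ±100 for the full control effect; nearly all actives have a fitted effect of over 55% in size.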 The method in brief:
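Cytotoxicity was scored by luminescent ATP content (CellTiter-Glo) after 24 h compound exposure at 37 C of a human lymphoblastoid line at 2500 cells/well. Concentration-response data were fitted to the Hill equation for AC50.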

Assay [12] can be described thus: Cell Viability - LYMP2-018 (AID 985).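 Also: plate controls were DMSO only for no effect and tetraoctylammonium bromide at 92 µM for full effect; nearly all actives have a fitted effect of over 50% in size.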 Put shortly:
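In this qHTS viability assay, cells are treated for 24 hr and cellular ATP is quantified by luciferase-based luminescence, with tetraoctylammonium bromide as positive control.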

Assay [13] can be described thus: Cell Viability - LYMP2-020 (AID 986). The method in brief:
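Cells at 2500 per well receive a 24 hr compound exposure at 37 C. Viability is measured as ATP-dependent luciferase luminescence, with AC50 modeled from qHTS concentration-response curves.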

A short description of assay [14]: Cell Viability - LYMP2-022 (AID 987). The method in brief:
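In this qHTS cytotoxicity screen, compound titrations were incubated 24 hr at 37 C with human lymphoblastoid cells in complete medium. Luciferase-based ATP luminescence provided the viability signal.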

Assay [15] is described as follows: Cell Viability - LYMP2-024 (AID 988).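 Also: plate controls were DMSO only for no effect and 92 µM tetraoctylammonium bromide for full effect; nearly all actives have a fitted effect of over 60% in size.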 The method in brief: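 Cells at 2500 per well received compound for 24 hr after a 5 hr settling period. Viability was scored by CellTiter-Glo luminescence, with AC50 from Hill fits.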
Assay [16] has as its target Retinoic acid receptor RXR-alpha (Homo sapiens) (UniProt P19793). Kind of assay: qHTS assay for small molecule agonists of retinoid X receptor alpha signaling (AID 588544; calls by dose curve;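 also: 0% = DMSO basal wells and 100% = reference agonist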).
Assay [17] can be described thus: qHTS assay for small molecule disruptors of the mitochondrial membrane potential - 1 hr assay (AID 651754; calls by dose curve; also: % is scaled to controls: 0 for no effect and ±100 for the full control effect; nearly all actives have a fitted effect of over 35% in size). Put shortly: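 In this qHTS format, a 1 hr compound treatment of HepG2 cells precedes Mito-MPS staining, and membrane potential is judged from aggregate (red) against monomer (green) fluorescence intensity.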
Assay [18] is described as follows: qHTS assay for environmental chemicals that activate the Aryl hydrocarbon Receptor (AhR) signaling pathway (AID 651777). Also: % of control where 0% means no effect; nearly all actives have a fitted effect of over 15% in size. The settings on record: 1A2-DRE human hepatoma cells, luciferase, 24 h; activation: stronger effect = higher value. Put shortly:
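Following a 24 hr incubation with test chemicals at 37 C and 5% CO2, 1A2-DRE human hepatoma cells received One-Glo reagent; after 30 min at room temperature, luciferase output reflected CYP1A2 induction via AhR.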

Assay [19] in a line: qHTS assay for small molecule antagonists of retinoid X receptor alpha signaling (AID 588546; active = well fitted inhibition curve with a large enough effect in the signal ratio, with a control signal flat, not every such curve was filed as active; the % refers to the signal ratio;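 also: cells stimulated with 9-cis-retinoic acid as agonist; % is scaled to controls: 0 for no effect and ±100 for the full control effect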). The note with it: HEK293T RXRa-UAS-bla, beta-lactamase ratio, antagonist mode; measured here: W530 green channel, cytotoxicity proxy. The method in brief: (§1)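 Beta-lactamase reporter inhibition, read as CCF4 fluorescence ratio (ex 405, em 460/530 nm) after 2 h at RT. HEK293T UAS-bla cells, 2500/well, were stimulated with 9-cis-RA at 500 or 100 nM final alongside test compound for 18 h at 37 C.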

Assay [20] has as its target Retinoic acid receptor RXR-alpha (Homo sapiens) (UniProt P19793). The assay is described as above. The settings on record: HEK293T RXRa-UAS-bla, beta-lactamase ratio, antagonist mode. The method in brief:
as §1

Sequence of Retinoic acid receptor RXR-alpha (Homo sapiens) (P19793 whole entry, looked up): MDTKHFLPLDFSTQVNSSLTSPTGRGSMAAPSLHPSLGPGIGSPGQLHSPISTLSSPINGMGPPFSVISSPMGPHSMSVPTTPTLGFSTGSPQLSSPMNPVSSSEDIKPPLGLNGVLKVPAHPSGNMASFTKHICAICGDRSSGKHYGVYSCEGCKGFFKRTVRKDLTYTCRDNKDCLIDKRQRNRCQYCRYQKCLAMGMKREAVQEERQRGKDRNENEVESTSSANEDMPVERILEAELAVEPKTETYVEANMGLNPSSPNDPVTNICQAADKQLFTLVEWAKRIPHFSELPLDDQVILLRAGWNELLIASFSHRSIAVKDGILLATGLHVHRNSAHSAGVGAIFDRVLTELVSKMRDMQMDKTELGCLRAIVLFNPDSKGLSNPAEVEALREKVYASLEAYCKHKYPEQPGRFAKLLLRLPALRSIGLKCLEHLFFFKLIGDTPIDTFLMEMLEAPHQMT

As for `Clc1ccc2ccccc2c1`, the Potency entry in [1], in assay [2], in [3], in assay [4], in assay [5] and in assay [6] was “inactive” in each case. Moreover, the Potency result in assay [7], in assay [8], in [9], in assay [10], in assay [11] and in assay [12] was “inactive” each time. Further, the Potency entry in [13], in assay [14], in [15], in assay [16] and in [17] was “inactive” throughout. For the same compound, the activation in [18] was 0.057% (inactive).

On to `Nc1ccc(Br)cc1`, for which the Potency entry in assay [1], in assay [2], in [3], in assay [4], in assay [5] and in assay [6] was “inactive” in each case. For the same compound, the Potency result in assay [7], in assay [8], in [9], in assay [10], in assay [11] and in [12] was “inactive” throughout. Also, the Potency result in assay [13], in [14], in [15], in assay [16] and in [17] was “inactive” each time. The max response in assay [19] was 3.4%; in assay [20], 15.2% (inactive). The activation in assay [18] is 0.717% (inactive).

Consider `CC(=O)[O-].CC(=O)[O-].O.O.O.[Pb+2]`, for which the Potency result in assay [1], in assay [2], in [3], in [4], in [5] and in assay [6] was “inactive” each time. Moreover, the Potency result in assay [7], in assay [8], in assay [9], in assay [10], in assay [11] and in [12] was “inactive” throughout. The Potency entry in assay [13], in [14], in assay [15], in [16] and in assay [17] was “inactive” in each case. The max response was -8.42% and -6.15% in assay [19]; 27.2% (inactive) and 0.247% (inactive) in [20]. Further, in assay [18], the activation is 1.24% (inactive) and 0.452% (inactive).

On to `C=CCOC(=O)c1ccccc1N`, for which the Potency entry in assay [1], in [2], in [3], in assay [4], in assay [5] and in [6] was “inactive” each time. In addition, the Potency entry in assay [7], in assay [8], in assay [9], in assay [10], in assay [11] and in assay [12] was “inactive” in each case. For the same compound, the Potency entry in [13], in assay [14], in [15], in [16] and in assay [17] was “inactive” throughout. Further, the max response in assay [19] is -12.2%; in assay [20] it was 2.96% (inactive).

For the compound `COc1ccc(C=O)cc1OC`, the Potency result in assay [1], in assay [2], in assay [3], in assay [4], in assay [5] and in [6] was “inactive” in each case. Further, the Potency entry in assay [7], in assay [8], in assay [9], in assay [10], in assay [11] and in assay [12] was “inactive” throughout. Further, the Potency result in [13], in [14], in assay [15], in assay [16] and in [17] was “inactive” each time. Moreover, the max response in assay [19] was -5.56% and -4.77%; in assay [20], -9.7% (inactive) and -21.1% (inactive). Also, the activation in assay [18] was 0.671% (inactive) and 1.28% (inactive).

On to `CCCC(=O)Cl`, for which the Potency result in [1], in assay [2], in [3], in assay [4], in [5] and in assay [6] was “inactive” each time. Besides, the Potency result in assay [7], in assay [8], in assay [9], in [10], in assay [11] and in assay [12] was “inactive” each time. The Potency entry in assay [13], in [14], in [15], in assay [16] and in assay [17] was “inactive” throughout. Moreover, the values for the max response in assay [19] and in assay [20] were -5.53% and 15.7% (inactive), respectively. The activation in [18] is -2.02% (inactive).

For `C=CCOC(C)=O`, the Potency entry in [1], in assay [2], in [3], in assay [4], in assay [5] and in [6] was “inactive” each time. The Potency entry in [7], in [8], in [9], in assay [10], in assay [11] and in assay [12] was “inactive” throughout. Also, the Potency entry in assay [13], in [14], in [15], in assay [16] and in [17] was “inactive” in each case. The max response in assay [19] is -2.08%; in assay [20], 2.59% (inactive). In addition, the activation in assay [18] is -0.904% (inactive).
